Source: PubChem BioAssay AID778 (Sanford-Burnham Center for Chemical Genomics, 2007)
The whole screen tested about 96,000 compounds, of which about 20,000 (21%) were called active.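 The calls were made as follows: active = CYP2C19 inhibition above a set limit at 5 µM in the primary screen (cut at about 50% in these data); inactive = the rest.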 Not all results are given here.

Target: Cytochrome P450 2C19 (Homo sapiens) (UniProt P33261)
Assay: blockers of cytochrome P450 2C19 activity – biochemical, luminescence, ADME assay, primary screen (AID 778);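 also: plate controls were negative control wells for no effect and 2.5 mM tranylcypromine positive control for full effect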
Conditions: CYP2C19 Supersomes, luciferin-H EGE luminescence, 30 min; at 5 µM; stronger effect = higher value

Cytochrome P450 2C19 (Homo sapiens), sequence (P33261 whole entry, looked up): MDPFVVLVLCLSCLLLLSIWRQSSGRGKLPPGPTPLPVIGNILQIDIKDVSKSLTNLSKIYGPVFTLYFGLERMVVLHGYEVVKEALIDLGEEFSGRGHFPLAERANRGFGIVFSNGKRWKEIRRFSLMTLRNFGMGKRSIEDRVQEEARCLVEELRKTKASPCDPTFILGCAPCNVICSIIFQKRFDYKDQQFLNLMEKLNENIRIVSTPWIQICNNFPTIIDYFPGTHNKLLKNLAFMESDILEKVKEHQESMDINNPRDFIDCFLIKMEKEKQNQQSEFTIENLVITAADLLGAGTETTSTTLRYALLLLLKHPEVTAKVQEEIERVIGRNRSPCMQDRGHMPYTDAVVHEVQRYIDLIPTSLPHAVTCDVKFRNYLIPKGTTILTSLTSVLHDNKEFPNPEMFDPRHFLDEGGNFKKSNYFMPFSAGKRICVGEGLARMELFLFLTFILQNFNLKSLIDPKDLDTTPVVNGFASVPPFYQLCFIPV

inhibition, active:
CC1CCCCC1NC(=O)C1CCCN1S(=O)(=O)c1cccc2nsnc12 (configuration not stated) 69.3%, COC(=O)c1ccc(NCC(=O)c2ccccc2)cc1 64.3%, COc1ccc(NCc2nnc(SCc3ccccc3)n2-c2ccc(OC)cc2)cc1 85.8%, O=C(CCc1ccc(S(=O)(=O)N2CCOCC2)cc1)Nc1ccc2ccccc2c1 62.6%, CCC(c1nnnn1C1CCCC1)N1CCN(C(=O)c2ccco2)CC1 (configuration not stated) 61.3%, Cc1cc(C(=O)OCC(=O)Nc2ccc(F)c(F)c2)c(C)o1 95%

inhibition, inactive:
N/C(=N\OC(=O)CCC1CCCCC1)c1ccccn1 5.1%, CC(=O)N1CCc2cc(S(=O)(=O)Nc3ccccc3N3CCN(C)CC3)ccc21 -2.4%, CC(=O)NS(=O)(=O)c1ccc(NC(=O)/C=C/c2ccccc2Cl)cc1 4%, COc1ccc([N+](=O)[O-])cc1C1NN=C(c2cccc3ccccc23)S1 (configuration not stated) 32.4%, CCN(CC)c1ccc2cc(C(=O)O)c(=O)oc2c1 -13.2%, CCOC(=O)C1CN(S(=O)(=O)c2ccc(F)cc2)C1 43.8%, CCCCc1nnc(NC(=O)CS(=O)(=O)Cc2ccccc2)s1 8%, CCOC(=O)C1C(=O)NCC1c1ccccc1 (configuration not stated) -0.1%, C/C(CC(O)(/C=N/O)c1ccccc1)=N\O (configuration not stated) -13%, Cc1ccc(C(=O)NC2CCN(C(=O)N3CCOCC3)CC2)cc1 -1.3%, CCS(=O)(=O)c1ccc2oc(SCC(=O)N3c4ccccc4CC3C)nc2c1 (configuration not stated) -8.1%, CCOC(=O)c1ccc(COC(=O)CCc2nc(-c3ccccc3)c(-c3ccccc3)o2)cc1 34.1%, CC12CN3CC(C)(CN(C1)C3c1ccc(Cl)cc1Cl)C2=O (configuration not stated) 20.4%, Cc1ccc(C(C)C)c(OCc2nnc(SCC(=O)Nc3nccs3)n2C)c1 17%, CN(C)c1cc[n+](Cc2ccccc2)cc1 -3.4%, O=C(CN1C(=O)C2C3C=CC(C3)C2C1=O)NCCc1ccccc1Cl (configuration not stated) 23.5%, CCOC(=O)Cn1c(CN(Cc2ccccc2)Cc2ccccc2)nc2c1c(=O)[nH]c(=O)n2C 16.4%, O=C(CN1C(=O)c2ccccc2S1(=O)=O)N1CCc2ccccc21 -7.4%, CCOC(=O)N1CCN(C(=O)C2CC(c3ccc(F)cc3)=NO2)CC1 (configuration not stated) 1.7%, Cc1ccc(SCc2cc(=O)[nH]c(N3CCCCC3)n2)cc1 30.5%, N#C/C(=C(/O)COc1cccc2ccccc12)c1nc2ccccc2[nH]1 12%, COc1cc(/C=N\NC(=O)CNC(=O)c2cccc([N+](=O)[O-])c2)ccc1O 23%, Cn1c(C(=O)N2CCC(C(N)=O)CC2)cc2c(=O)n(C)c3ccccc3c21 -10.1%, O=C(c1ccc(O)cc1)c1ccc(C(=O)O)c(C(=O)O)c1 -0.1%, CC1(C)CC(=O)NC=C(c2ccccc2)C1 23.8%, COc1ccc(CCNC(=O)CCn2c(=O)oc3ccccc32)cc1OC 1.4%
